Bioassay records (PubChem BioAssay)
proKLK7 act: activators of human kallikrein-7 zymogen. AID 652039. P49862. purified proKLK7, EDANS-DABCYL substrate fluorescence; 100% is mature enzyme control, 0% vehicle. 370,000 tested, 0.9% active. activation, % at 7 µM;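 active = activation above the mean of all tested compounds plus 3 SD, computed per campaign excluding outliers beyond control limits, cut at about 13% in these data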
Target sequence (P49862 whole entry, looked up): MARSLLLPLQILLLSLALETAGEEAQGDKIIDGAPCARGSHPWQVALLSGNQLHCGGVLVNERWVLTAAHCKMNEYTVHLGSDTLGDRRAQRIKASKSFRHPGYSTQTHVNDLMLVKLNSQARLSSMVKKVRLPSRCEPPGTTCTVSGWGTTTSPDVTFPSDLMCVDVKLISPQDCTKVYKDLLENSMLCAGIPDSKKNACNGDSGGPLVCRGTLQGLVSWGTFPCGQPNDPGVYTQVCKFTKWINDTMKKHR
PLC-gamma1 inh: blocks human PLC-gamma1 enzyme activity. P19174. purified PLC-gamma1, fluorogenic substrate, fluorescence. inhibition, % at 12.2 µM. 370,000 tested, 0.84% active; in the data active = inhibition above about 9.5%
PLCb3 inh: inhibitors of human phospholipase C beta3; Purified PLC-beta3, fluorogenic substrate, fluorescence; Q01970; inhibition, % at 12.2 µM; AID 720704; 370,000 tested, 0.18% active; in the data active = inhibition above about 11%;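 also: 0% = median of compound wells on plate and 100% = full blocker control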
ADAM17 inh: ADAM17 inhibition, QFRET primary screen. P78536. recombinant ADAM17, EDANS/DABCYL FRET peptide cleavage. inhibition, % at 6.95 µM. 370,000 tested, 0.83% active. AID 720648;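 active = inhibition above the mean of compounds lying between control limits plus 3 SD, set per campaign, cut at about 8.5% in these data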;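 also: 0% = DMSO-only wells as the low control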
sPLA2-III inh: Blocks human group III sPLA2 activity. Q9NZ20. QFRET BODIPY PC-A2 liposome hydrolysis, fluorescence. inhibition, % at 12.2 µM. 370,000 tested, 0.56% active;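 active = inhibition above mean plus 3 SD of compounds lying within the high and low control bounds, cut at about 19% in these data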;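 also: 0% = median of test compound wells and 100% = no enzyme DMSO wells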
ADAM10 inh: inhibits human ADAM10; O14672; recombinant ADAM10, EDANS/DABCYL FRET peptide cleavage, 3 h; inhibition, % at 7 µM; 370,000 tested, 0.62% active; AID 720582;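 active = inhibition above a per-campaign cutoff equal to the mean of compounds falling between control-based bounds plus 3 SD, cut at about 20% in these data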;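 also: 0% = DMSO wells while the 100% control is not disclosed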
ADAM10 confirm: confirmation of inhibitors of human ADAM10; shares compounds with ADAM10 inh; ADAM10 QFRET peptide cleavage, EDANS fluorescence; inhibition, % at 6.95 µM; 2,100 tested, 1% active; AID 743208;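 active = inhibition above about 20% chosen separately for each screening run, limit read from the data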;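 also: 0% = DMSO wells and 100% = marimastat wells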
ADAM17 counter: counter-screen for ADAM10 exosite inhibitors: inhibitors of human ADAM17 | shares compounds with ADAM10 inh | ADAM17 QFRET peptide cleavage, EDANS fluorescence | inhibition, % at 6.95 µM | 2,100 tested, 0.5% active;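 active = mean triplicate inhibition above the solvent-only control wells' mean plus 3 SD, cut at about 12% in these data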;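 also: 0% = DMSO wells and 100% = marimastat wells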
* hit, by the source's call; nt = no result given. Most compounds without a hit are left out; they make up all but 3.4% or so of the library.

SMILES	proKLK7 act	PLC-gamma1 inh	PLCb3 inh	ADAM17 inh	sPLA2-III inh	ADAM10 inh	ADAM10 confirm	ADAM17 counter
COc1ccc(CNC(=O)c2ccc(-c3ccc(F)c(F)c3)c3ccoc23)cc1OC	0.9	0.8	2.2	7.8	-24.6	20.5*	8.9	2.3
O=C(Nc1ccc2ncccc2c1)c1cc(-c2ccc(Cl)cc2)nc2ccccc12	0.4	-2.0	-2.2	-4.6	2.1	-1.7	nt	nt
Cc1ccc(NC(=O)CN2C(=O)CCSc3ccccc32)cc1C	0.2	-1.2	-1.9	1.5	-1.8	-6.7	nt	nt
CC(C)(C)c1ccc(Cn2nnc3c(=O)[nH]c(C4CCCN(C(=O)c5cccs5)C4)nc32)cc1 (configuration not stated)	-0.5	7.5	-3.1	7.8	-20.3	23.9*	0.9	0.3
O=C(O)Cn1nnnc1SCC(=O)Nc1ccc(OC(F)(F)F)cc1	-7.5	-4.2	-3.5	-5.4	4.3	81.8*	-0.8	-0.2
C[C@@H]1/C=C/CC(=O)N[C@H](c2ccc3ccccc3c2)[C@H](C)/C=C/CC(=O)N[C@@H]1c1ccc2ccccc2c1	-0.2	-6.3	-8.9	-1.3	4.5	-2.3	nt	nt
CN(Cc1ccccc1)S(=O)(=O)c1cccc(C(=O)OCc2cccc(C(F)(F)F)c2)c1	-0.2	2.6	1.5	-1.9	2.4	3.8	nt	nt
CCN(CC)S(=O)(=O)c1cccc(NC(=O)C2SC(=Nc3ccc(C)cc3C)C(C(=O)NC(C)COC)=C2N)c1 (configuration not stated)	0.3	2.3	-4.5	6.7	-22.4	20.3*	8.9	3.7
CC1CCN(CCOCCOc2ccc(Cl)cc2Br)CC1	-0.2	5.3	6.5	0.2	-19.5	6.4	nt	nt
COC(=O)[C@]12C[C@H](CC(=O)N3CCC(c4ccccc4)CC3)C(=O)N(Cc3ccccc3)C1=C[C@H](COCc1ccccc1)O[C@@H]2C	0.2	8.1	2.9	8.1	-15.4	23.9*	4.7	1.3
COc1ccc(-c2nc(-c3ccccc3)c(-c3cc([N+](=O)[O-])ccc3C)[nH]2)cc1O	0.1	0.3	2.5	8.4	-17.6	30.7*	7.6	2.1
COc1ccc(S(=O)(=O)N2CCN(CC(=O)c3ccc(O)c(O)c3)CC2)cc1	0.5	2.1	3.2	-1.9	3.8	21.9*	1.6	0.5
Cc1cc(-c2nnc(SCC(=O)Nc3ccccc3F)n2N)n[nH]1	0.1	0.3	-6.6	1.7	1.5	-8.3	nt	nt
CCNC(=S)NNC(=O)c1ccccn1	-0.2	0.0	5.2	1.9	3.9	-2.4	nt	nt
CCCCN(C)C(=O)c1ccc2c(c1)NC(=O)C(C)(C)O2	0.2	0.0	-1.9	-2.1	3.2	0.3	nt	nt
O=C(NCc1ccco1)C1CCCN(S(=O)(=O)c2ccc(F)cc2)C1 (configuration not stated)	0.2	5.2	4.9	3.0	0.3	10.5	nt	nt
O=C(CSc1nnc(SCc2ccccc2)s1)NNC(=S)Nc1ccccc1	-0.6	1.6	-7.4	8.0	12.1	23.7*	0.0	0.9
C=CCN1C(=O)[C@H](CC(=O)NCCCOCCCC)[C@@]2(C(=O)OCC)CCCC=C12	0.2	7.9	3.2	3.9	2.6	5.0	nt	nt
O=C(c1ccc(C#CC2(O)CCCCC2)cc1)N1CCN(C(c2ccccc2)c2ccccc2)CC1	1.0	0.9	0.5	3.5	-19.2	25.0*	6.4	2.1
CCOc1ccccc1OCC(=O)NCCc1ccc(S(N)(=O)=O)cc1	0.5	7.9	-2.6	4.2	2.4	-1.3	nt	nt
CC(=O)c1cc(-c2ccc(Cl)c(Cl)c2)c(=O)n2c1CCC2	0.0	-3.4	-7.4	-13.5	0.9	-14.8	nt	nt
COc1ccc(NC(=O)c2cc(-c3cc(C)cc(F)c3)n[nH]2)cc1OC	-0.6	2.4	-2.6	8.5	-23.7	26.3*	0.2	0.3
Cc1ccc(C(=S)NCS(=O)(=O)c2ccc(C)cc2)cc1	-0.2	-0.3	1.9	6.7	18.7	26.4*	21.4*	6.6
NS(=O)(=O)c1cc2c(cc1Cl)NC(C1CC3C=CC1C3)NS2(=O)=O (configuration not stated)	0.4	-0.2	4.0	-1.7	-6.1	1.4	nt	nt
Cc1nc2cc(NC(=O)c3ccc(Cl)cc3)ccc2n1C	0.0	6.8	-0.2	0.2	5.4	22.9*	1.3	-0.2
SMILES	proKLK7 act	PLC-gamma1 inh	PLCb3 inh	ADAM17 inh	sPLA2-III inh	ADAM10 inh	ADAM10 confirm	ADAM17 counter
C=CCSC1=N/C(=C\c2ccc3c(c2)OCO3)C(=O)S1	-0.6	-1.2	-1.1	-6.6	3.8	-0.1	nt	nt
O=C(Nc1ccc(Cl)c([N+](=O)[O-])c1)C(Sc1ccccc1)c1ccccc1 (configuration not stated)	-0.5	5.0	6.0	11.5*	-18.9	26.2*	8.4	2.9
COc1ccc(C(=O)OCC(=O)c2c[nH]c3ccccc23)cc1OC	0.2	-10.4	-26.0	-7.2	-16.8	-5.7	nt	nt
Cc1cc(N2CCOCC2)ccc1/C=C\[N+](=O)[O-]	0.1	5.5	4.9	4.7	11.9	19.9*	0.8	-0.1
Cc1cc(C)cc(NC(=S)N2CCN(c3ncccn3)CC2)c1	0.0	4.1	2.9	0.5	4.0	34.7*	2.0	0.3
CC(=O)c1cccc(NC(=O)C2CCCN2S(=O)(=O)c2cccs2)c1 (configuration not stated)	-0.3	-0.1	-0.3	-4.5	7.1	-5.0	nt	nt
Cc1c(C)c2c(OCC(=O)NCC(C)C)cc3c(c2oc1=O)CCC(C)(C)O3	-8.4	-88.5	-121.7	-100.9	-2.3	-292.1	nt	nt
CCn1c(SCC(=O)Nc2ccc(C(=O)OC)cc2)nnc1-c1cccc(Cl)c1	0.1	0.2	-0.5	3.6	-20.5	4.3	nt	nt
CCOC(=O)C1CCN(C(=O)c2cccc(C(=O)N3CCC(C(=O)OCC)CC3)c2)CC1	-0.4	2.4	3.5	3.5	2.2	15.7	nt	nt
